Source: PubChem
Shown are actives, neighbours in structure and some others; about 5.4% of the full set was active somewhere.
SKKanGAS inh: blocks kanamycin growth of S. pyogenes SKKanGAS strain; 1.3% of 300,000 active; AID 1662; BacTiter-Glo, 6 h; inhibition, % at 7.5 µM;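 active = mean replicate score, as percent of positive control median, at least 50; inconclusive = mean below 50 but one replicate at or above 50; inactive = mean and every replicate below 50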;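 also: strain carries kanamycin resistance gene driven by streptokinase promoter and grows in 40 µg/ml kanamycin; loss of luminescence reflects streptokinase promoter inhibition or plain growth inhibition; 0% = median of DMSO wells and 100% = positive control at its reference dose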
Calb FLC: affects C. albicans growth with fluconazole | C. albicans CaCi-2 (fluconazole-resistant clinical isolate) + fluconazole, Alamar Blue growth, 48 h | growth inhibition, % (test concentration not listed) | 0.57% of 300,000 active;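 active = growth inhibition above about 58% in most replicates, limit read from the data, passing the limit was not always enough; inconclusive = exactly half the replicates above a set limit; inactive = most replicates below a set limit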;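 also: all wells also contain fluconazole at 8 µg/ml as a sub-toxic cotreatment; 0% = median of DMSO wells and 100% = median of geldanamycin control wells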
CSC inhib: blocks cancer stem cells | AID 2717 | cancer stem cell-like cells viability, luminescence | inhibition, % at 7.5 µM | 1.1% of 300,000 active; in the data active = inhibition above about 75%; inconclusive = no clear call, values can overlap the other calls; tested in HMLE shEcad cells
Beta apoptosis: blocks beta cell apoptosis; 0.8% of 300,000 active; INS-1E cytokine-induced death, ATP luminescence, 48 h; percent of positive-control rescue, neutral wells zero; protection from apoptosis, % (no concentration beside the values); AID 435005;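 active = Every replicate reaches about 75%, or at least half do and their mean reaches it too, limit read from the data; inconclusive = At least half of replicates reach the limit but their mean does not; inactive = Under half of replicates reach the limit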;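 also: 0% = cytokine-treated negative control wells and 100% = positive control rescue; higher means more ATP so stronger rescue from cytokine killing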
Mdm2 MdmX PPI: human Mdm2/MdmX binding inhibition. inhibition, % at 8 µM. O15151+Q00987. AID 485346. 3% of 330,000 active. SaOS-2 split-luciferase Mdm2/MdmX complementation, luminescence;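 active = inhibition of at least 50% at 8 µM in the primary screen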
MPTP block: inhibitors of mitochondrial permeability transition pore. isolated mouse mitochondria, Ca2+ swelling absorbance, 30 min. inhibition, % at 10 µM. 1.4% of 360,000 active. AID 602449;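 active = inhibition of 50% or more, scaled per plate between neutral and stimulator controls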;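 also: 0% = DMSO wells given calcium and 100% = 1 mM EGTA wells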
Mdm2 MdmX conf: confirmation of human Mdm2/MdmX interaction inhibitors; shares compounds with Mdm2 MdmX PPI; Mdm2-MdmX binding, luminescent assay; inhibition, % at 8 µM; 55% of 10,000 active; in the data active = inhibition above about 40%
FLuc counter: full-length luciferase inhibition in Mdm2/MdmX counter-screen | shares compounds with Mdm2 MdmX PPI | SaOS-2 full-length luciferase counterscreen, luminescence | inhibition, % at 8 µM | 77% of 6,200 active | AID 504607;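 active = mean inhibition at 8 µM reaching about 37%, which flags the compound as non-specific, limit read from the data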;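 also: p53-null SaOS-2 cells with luciferase driven by a doxycycline-inducible promoter; compound on cells about two nights before reading with doxycycline added after day one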
An asterisk follows results filed as active; u = inconclusive; x = no result shown.

SMILES	SKKanGAS inh	Calb FLC	CSC inhib	Beta apoptosis	Mdm2 MdmX PPI	MPTP block	Mdm2 MdmX conf	FLuc counter
CCOC(=O)Cn1c(-c2ccccc2)nc2ccccc2c1=O	-14	3	-1	-5	0	0	x	x
Cc1cc(NC(=O)CSc2nnc3c(C)cc4cc(C)c(C)cc4n23)no1	-11	1	1	0	78*	0	-7	x
Cc1nc2c(C)cccn2c(=O)c1NC(=O)COc1ccccc1	39	1	x	-5	23	-2	x	x
CC(C)(C)c1ccc(NC(=O)NC2CCCc3ccccc32)cc1 (stereo unspecified)	-1	-5	64	21	70*	26	53*	70*
Cc1c(C#N)c(NC(=O)CCl)n(Cc2ccc(F)cc2)c1C	0	-16	15	-4	89*	0	51*	43*
CCOC(=O)Cc1csc(/N=C/c2c(O)n(-c3ccc(C)c(C)c3)c(=O)c3ccccc23)n1	1	-1	34	70	73*	1	16	x
Cc1ccc(S(=O)(=O)Nc2nc(-c3ccccc3)cs2)cc1	22	24	-6	0	6	1	x	x
c1ccc(-n2nnnc2Sc2ncnc3sc4c(c23)CCCC4)cc1	6	-3	32	1	98*	2	75*	48*
O=c1oc2ccc(NS(=O)(=O)c3cccc4cccnc34)cc2s1	-1	7	x	29	30	-1	x	x
COc1ccc(C(C(=O)NC2CCCCC2)N(C(=O)CCl)c2ccc(Cl)cc2)cc1 (stereo unspecified)	-7	2	10	-18	100*	1	99*	49*
CCCCn1c(-c2ccc(Br)cc2F)nc2c1c(=O)[nH]c(=O)n2CC(C)C	16	-10	-27	x	16	0	x	x
CCOC(=O)CSc1nc2c(c(=O)[nH]1)C(C)(CC)Cc1ccccc1-2 (stereo unspecified)	9	13	71	u	57*	2	53*	54*
Cc1onc(-c2ccccc2Cl)c1C(=O)N1CCN(c2cccc(Cl)c2)CC1	8	-1	56	x	54*	-2	59*	57*
CCOC(=O)c1sc(Nc2nc(C)cc(C)n2)nc1C	17	0	50	33	57*	2	60*	57*
COc1ccc(CNC(=O)Cn2nc(C(F)(F)F)c(Br)c2C)cc1	9	12	-13	-6	-2	0	x	x
O=Nc1c(-c2c(O)[nH]c3cc(Br)ccc23)[nH]c2ccccc12	95*	53	103*	10	99*	12	31	x
CCCNC(=O)C(=O)Nc1ccc2c(c1)N(S(=O)(=O)c1cccs1)CCC2	31	7	x	8	50*	-2	69*	60*
Cc1ccc(NC(=O)c2ccc(C)cc2)cc1	-1	-27	-6	-5	-136	2	x	x
O=C(Nc1nc2ccccc2[nH]1)c1ccc(OC(F)F)cc1	x	2	8	22	-35	-2	x	x
COc1cccc(/C=C/C(=O)Nc2ccc(C(=O)Nc3cccc(S(N)(=O)=O)c3)cc2)c1OC	13	12	5	13	71*	1	19	x
Cc1c(C(=O)Nc2cccc(Cl)c2)c2ccccn2c1CCc1ccncc1	4	11	x	x	x	25	x	x
CC(/C=N/NC(=O)c1cccc([N+](=O)[O-])c1)=C\c1ccccc1	-1	-4	x	0	74*	1	-30	x
C=CCNc1nc(N)c([N+](=O)[O-])c(N2CCCCCC2)n1	21	8	-13	-4	8	0	x	x
CCc1nn(CC(=O)NC(C)CCc2ccccc2)c(=O)c2cc3cc(F)ccc3n12 (stereo unspecified)	7	15	15	9	55*	0	11	x
O=C(NCc1ccco1)c1ccc(Cl)c(S(=O)(=O)Nc2ccccc2)c1	-5	3	5	-6	-13	-1	x	x
SMILES	SKKanGAS inh	Calb FLC	CSC inhib	Beta apoptosis	Mdm2 MdmX PPI	MPTP block	Mdm2 MdmX conf	FLuc counter
Nc1ncc([N+](=O)[O-])c(N2CCCCCC2)n1	1	-10	-5	-26	75*	0	73*	49*
COc1ccc(Cl)cc1NC(=O)c1cc(-c2ccccc2O)n[nH]1	6	6	18	18	9	21	x	x
O=C(NCC1CCCO1)c1ccc2c(=O)n(Cc3ccc(Cl)cc3)c(=S)[nH]c2c1 (stereo unspecified)	9	-1	-8	2	56*	3	31	x
COc1ccc(C)c2sc(NC(=O)CCS(=O)(=O)c3ccccc3)nc12	12	u	0	4	77*	0	69*	45*
CC(=O)/C(=C/N(C)C)C(=O)Nc1ccc(Cl)cc1Cl	3	29	1	1	4	-1	x	x
O=C(NC(=S)Nc1cc(C(F)(F)F)ccc1N1CCOCC1)c1sc2ccccc2c1Cl	-5	-5	35	8	50*	0	19	x
CC(C)[C@H](NC(=O)c1ccccc1Cl)C(=O)OCC(=O)NC(=O)NC1CCCC1	-2	-8	x	-2	4	1	x	x
Cn1cc(CN2CCCC(C(=O)Nc3cccc(-n4cccn4)c3)C2)cn1 (stereo unspecified)	-1	0	-1	-6	18	-3	x	x
CCOc1ccc(C(=O)N/N=C(\c2ccccc2)c2ccccn2)cc1	69*	42	61	97*	71*	-1	87*	30
O=C(c1ccc2c(c1)[nH]c(=S)n1c3ccccc3nc21)N1CCN(c2cccc(Cl)c2)CC1	32	18	21	82*	85*	0	5	x
COc1ccc(CNC(=O)CCCn2nc(C)c3c(C)n(-c4ccc(C)cc4)nc3c2=O)cc1	8	-12	-11	-12	30	1	x	x
O=C(Nc1ccc(Cl)c(S(=O)(=O)N2CCCC2)c1)c1cc(=O)[nH]c2ccccc12	x	x	2	-3	52*	-1	10	x
COc1cc(C2C(C#N)=C(N)Oc3cc(N(C)C)ccc32)cc2c1OCO2 (stereo unspecified)	-4	2	52	69	78*	2	64*	112*
COc1c(S(=O)(=O)Nc2cccnc2)ccc(Cl)c1Cl	2	-4	-4	-4	-8	3	x	x
CC1CN(C)C(C)CC1OC(=O)C(c1ccccc1)c1ccccc1 (stereo unspecified)	0	-15	20	-12	27	1	x	x
